Our source for the INHIBITION values is ChEMBL document CHEMBL4513216, “Probing the Open Global Health Chemical Diversity Library for Multistage-Active Starting Points for Next-Generation Antimalarials” (ACS Infect Dis, 2020).

In all, about 68,000 compounds went through this assay and about 2,700 (4%) showed an effect of 50% or more. The list comes from a sample in which strong results are over-represented; it also holds similar structures and randomly drawn compounds.

This test has as its system Plasmodium berghei. Description: Screen against P. berghei liver stage (PbLuc), transformed with Luciferase, at 2uM. The class given is functional, HepG2. The conditions noted are these: tested at 2 uM.
As for `CC(C)C[C@H](N)COc1cccc(F)c1Oc1ccc(Cl)cc1`, the INHIBITION was 32.24%. Regarding `O=C(c1cc(C2CCCN(Cc3ccccn3)C2)no1)N1CCCC1` (configuration not stated), the INHIBITION is reported as 39.48%. As for `O=C(CN1C(=O)CCNC1=O)N1CCC2(CCc3ccccc32)CC1`, the figure is 12.3%; as for `NC(=O)CCn1cc(CNCCCc2csc(N)n2)c2ccccc21`, 37.15%. As to `CC(C(=O)NCCOc1cccc(Cl)c1)n1cncn1` (configuration not stated), the INHIBITION is listed as 56.67%. For the molecule `CS(=O)(=O)NCc1ncn2c1CN(CCN1CCCC1)CCC2`, the INHIBITION is 10.64%.

Turning to `CN(C)c1nccc(N(C)Cc2nc3ccccc3n2C)n1`, the INHIBITION was 13.51%. With `O=C(Nc1cccc2c1CCCC2)c1cccnc1N1CCCNCC1` the figure was 65.7%. For the molecule `Cc1nnc(CN(C)C2CCCN(Cc3noc(C4CC4)n3)C2)o1` (configuration not stated), the INHIBITION amounted to 62.13%.

For the molecule `N#Cc1cccnc1NCc1cccc(C(=O)NCC2CCCCO2)c1` (configuration not stated), the INHIBITION is reported as 27.85%. As for `CN1CCCC1CCNC(=O)c1ccccc1-n1cnc(CN)c1` (configuration not stated), the figure is 22.95%. As for `CN1C[C@H]2CC[C@@H](C1)N(Cc1ccccc1OCCN1CCOCC1)C2`, the figure is 32.1%. With `CNC(=O)[C@H]1C[C@@H]2CN(S(=O)(=O)c3cccc(C)c3)C[C@@H]2N1C` the figure was 27.95%; with `O=C1N(Cc2ccc(F)c(F)c2)CCCC12CCN(C1CCCC1)C2` (configuration not stated), 23.18%. Regarding `CC(=O)N1CCC(C(=O)NCCN2CCC(C)CC2)CC1`, the INHIBITION came out at 44.99%. Turning to `CCN(CC(=O)NCCc1nc(C)no1)Cc1ccc(Cl)cc1`, the INHIBITION is -45.29%. As for `Cc1cnn(CC2CCCCN2C(=O)CN(C)C2CC2)c1` (configuration not stated), the figure is 21.31%. On to `COc1ccc2c(C)c(C(=O)NCC3CN(S(C)(=O)=O)CCO3)oc2c1` (configuration not stated), for which the INHIBITION is given as 60.71%. As for `COCCN(Cc1ccoc1)S(=O)(=O)c1ccc(OC)c(Cl)c1`, the figure is 1.04%. With `CC(CCNC(=O)NCCNc1cnccn1)c1ccccc1` (configuration not stated) the figure was -24.05%; with `O=C(NCCc1nnc2n1CCC2)NCC1(c2ccccc2)CC1`, -1.32%. As for `CC(C)C1CN(C(=O)Nc2cnn(CC(F)F)c2)CCO1` (configuration not stated), the figure is -5.66%; as for `CN(C)c1ncccc1N(C)C(=O)Cn1cc(-c2ccccc2)nn1`, -34.37%. For the molecule `CCC[C@H]1CN(CCOC)C[C@@H]1NC(=O)Cn1cc(C)cn1`, the INHIBITION was found to be -17.99%. Turning to `CN(C(=O)C1CCOCC1)[C@@H]1CCC[C@@H](N2CCCC2)[C@@H]1O`, the INHIBITION was determined as -29.66%.

As to `CC(C)CNC(=O)c1ccc(NC(=O)NC(C)c2ccccn2)cc1` (configuration not stated), the INHIBITION was -17.17%. As for `Cc1noc(C)c1CC(=O)N1CCC(Nc2cccnn2)CC1`, the figure is -57.89%; as for `Cc1ccc2c(c1)C(=O)NCC1(CCN(C(=O)c3cnccn3)CC1)O2`, 64.07%. As for `CCn1cc(Cl)c(C(=O)NCCCO)n1`, the figure is 12.84%; as for `COc1cccc(C(=O)N(C)C(C)c2c(C)n[nH]c2C)c1OC` (configuration not stated), 50.63%; as for `NCCNS(=O)(=O)Cc1ccc(Br)cc1`, 50.59%. Consider `O[C@H]1CCN(CC2CCOC2)[C@H]1Cc1ccncc1` (some centres not stated), for which the INHIBITION amounted to 3.56%. With `COC(=O)C(CNC(=O)Nc1nncs1)Cc1cccc(C)c1` (configuration not stated) the figure was 12.17%; with `CC(=O)NCCc1cc(N2CCN(C(C)=O)CC2)nc(C2CC2)n1`, 51.61%. With `Fc1ccc(CNc2ccccc2Cn2cncn2)cc1` the figure was 32.93%; with `Cc1c(Cl)c(C(=O)N2CC(c3cccnc3)C2)nn1C`, 7.62%; with `COc1cccc(S(=O)(=O)NC(=O)COC2CCCCC2)c1`, -1.02%. With `CN(C)c1ccc(C(=O)NCc2cccnc2-n2cncn2)cc1F` the figure was 20.19%. For the molecule `Cc1cc(OCC(=O)NS(=O)(=O)c2c(C)noc2C)ccc1Cl`, the INHIBITION is -12.48%. As for `CCN(Cc1ccncc1)C(=O)C1COc2c(cccc2OC)C1` (configuration not stated), the INHIBITION amounted to 57.75%. With `CN(Cc1nc(C2CC2)no1)C(=O)c1cccc(CC2CCNCC2)c1` the figure was -11.41%; with `CN(CCCNC(=O)c1cccc(OCC(N)=O)c1)CC(F)(F)F`, -163.17%. With `CN(Cc1ccc(F)cc1)CC1(O)CCN(C(=O)c2cccn2C)C1` (configuration not stated) the figure was -12.09%.

With `COCC(=O)NC[C@H]1C[C@@H]2CCN1C[C@@H]2c1cc(-c2cccs2)nn1C`, the INHIBITION is 27.65%. With `CC(C)Cc1cc(NC(=O)c2n[nH]c3ccccc23)n(C)n1` the figure was 64.16%; with `O=C1CC(c2cccs2)c2snc(C(=O)O)c2N1` (configuration not stated), -4.4%; with `CC[C@@H](C)[C@@H](N)C(=O)Nc1cccc(-c2cnc(NCCO)nc2)c1`, -35.83%. For the molecule `COCCNC(=O)[C@H]1C[C@@H]2CCN(c3nncs3)C[C@H]2O1`, the INHIBITION was determined as 21.08%. With `CCc1ccsc1C(=O)N1CCN(CC(C)O)CC1` (configuration not stated) the figure was -10.66%; with `CNS(=O)(=O)CCN1CC(c2ccccc2)(c2ccccc2)CCC1=O`, 40.51%. For `CC(C)N1[C@H](CN2CCCC2)C[C@@H]2CN(C(=O)c3ccoc3)CC[C@@H]21`, the INHIBITION was found to be 50.32%. With `Cc1cnc(CN2CCCC(c3nc4ccccc4n3C(C)C)C2)o1` (configuration not stated), the INHIBITION is reported as 37.77%. With `COc1ccc(F)cc1CN1CCN(Cc2nccn2C)C(C)C1` (configuration not stated) the figure was -49.85%; with `COC(=O)c1sccc1NC(=O)C1CCCN1C(=O)c1ccco1` (configuration not stated), -16.52%; with `Cc1ccc(C(=O)O)cc1S(=O)(=O)N(CC(C)O)c1ccccc1` (configuration not stated), 11.33%.

Regarding `CC(C)c1noc(-c2ccc(NC(=O)NCC(O)C(C)C)cc2)n1` (configuration not stated), the INHIBITION is on record as -10.44%. With `Nc1nccc(C2CCN(CCO)C2)n1` (configuration not stated) the figure was 19.86%. With `Cc1cc(CN2CCc3nn(C)c(=O)cc3C2)on1`, the INHIBITION stood at -2.31%. As for `COc1ccsc1C(=O)NC1CCN(c2cccc(F)c2)CC1`, the figure is -11.07%; as for `COc1ccccc1CC(=O)NC1CCCc2cn[nH]c21` (configuration not stated), -1.29%. `Cc1cccc(COC[C@@H]2CC[C@H]3[C@H](CCN3C(=O)CC3CC3)O2)n1`: the INHIBITION came to 51.72%. As for `O=C(NCCc1cccs1)N1CCCC1CCCO` (configuration not stated), the INHIBITION was found to be 8.03%. As for `c1cc2nccc(CC3CCCN(Cc4c[nH]cn4)CC3)c2cn1` (configuration not stated), the figure is -0.83%; as for `OCCNc1cc(-c2ccccc2)ncn1`, -7.01%. As for `CC(=O)N[C@@H]1CN(C(=O)CC2CCOCC2)C[C@H]1O`, the figure is -4.48%; as for `O=C(c1ccoc1)N1C[C@H]2CC[C@@]3(N=C(c4ccccc4)NC3=O)[C@H]2C1`, -1.45%. With `CC(C)C(C)(C#N)NC(=O)Cn1cc(-c2ccccc2)cn1` (configuration not stated) the figure was -4.26%. For the molecule `c1ccc(CN2CCC3(CC2)Nc2ccccc2CO3)cc1`, the INHIBITION is 17.25%.

In the case of `CC(Cn1cncn1)NC(=O)NCC(C)(C)Cc1ccccc1` (configuration not stated), the INHIBITION is on record as 46.98%. As for `CCOc1cc(CN(C)CC(=O)O)ccc1OC(F)F`, the figure is 78.96%; as for `CCS(=O)(=O)CC(=O)NC(C)c1ccccc1Oc1ccccc1` (configuration not stated), -28.15%.

For the molecule `Clc1ccc(OCCCN2CCOC(Cn3cncn3)C2)cc1` (configuration not stated), the INHIBITION is on record as 9.17%. With `Cc1nc2cc(O)nn2c(C)c1CCC(=O)N(C)CCC(C)C` the figure was 65.38%; with `Cc1nnc(N2C[C@@H]3CCCO[C@@H]3[C@H](N3CCCC3=O)C2)s1`, 21.57%; with `CSCCc1nc(-c2ccc3c(c2)OCO3)n(C)n1`, 12.74%.

`CNc1nc(CNC(=O)Nc2cccc(F)c2)cs1`: the INHIBITION was -88.54%. As for `COCCNc1nc2c(c(NCc3ccncc3)n1)CCNCC2`, the figure is -21.16%; as for `CCN1CCOCC2(CCCN(C(=O)c3cccc(O)c3)C2)C1` (configuration not stated), 24.36%; as for `OCc1csc(N2CCCN(Cc3ccc(F)cc3)CC2)n1`, 36.28%.

For `C[S+]([O-])c1nncn1CC(=O)c1ccc(Br)cc1` (configuration not stated), the INHIBITION was found to be -59.71%. Regarding `Cn1c(C2CCCN2C(=O)c2cn(CCN)nn2)nc2ccccc21` (configuration not stated), the INHIBITION is recorded as -6.44%. `CCn1cc(CN2CCC(O)(Cn3ccc4ncccc43)CC2)cn1`: the INHIBITION is reported as 22.39%. Consider `OCCc1cc(CC2(NCc3ccncc3)COC2)no1`, for which the INHIBITION is recorded as 24.64%. As for `O=C(NCC1CCOC1)c1csc(-c2ccc(Cl)cc2)n1` (configuration not stated), the figure is 5.09%; as for `COc1ccc(CN2CCCC3(CCN(c4ccsc4)C3=O)C2)cc1` (configuration not stated), 7.21%. In the case of `CCC(NC(=O)C1CCN(S(C)(=O)=O)CC1)c1ccc(OC)cc1` (configuration not stated), the INHIBITION was found to be 19.7%. As to `O=C(C1CCOCC1)N1C[C@H](OCc2cccnc2)[C@H]2COC[C@H]21`, the INHIBITION was 26.19%. With `CNC(=O)CN1CCN(C(=O)c2ccn(C)c(=O)c2)CC1` the figure was -16.28%. As for `CC(C)N1CCO[C@H]2CN(C(=O)c3ccsc3)C[C@H]21`, the figure is 65.32%; as for `COC(=O)[C@H](C)NC(=O)Cc1c(C)nc2c(c1C)c(=O)[nH]n2C`, -7.03%. With `Cc1cccc(OCCC(=O)N2CCCN(CC(N)=O)CC2)c1C` the figure was -5.2%. For `COc1cnc(CSc2nnc(C)s2)cc1OCC(=O)NC1CCCC1`, the INHIBITION was -8.85%. As for `Cc1nc(NC(=O)c2c(-n3cnnn3)sc3c2CCCC3)sc1C`, the figure is 76.25%; as for `Cc1ccc(CNC(=O)CN2C=Nc3ccccc3S2(=O)=O)s1`, 3.86%. With `Cc1cccc(CN2C[C@@H]3CN(C(=O)[C@H]4CCCO4)C[C@@H]3C2=O)c1` the figure was 19.64%; with `Cc1ccc2c(c1)c(CNC(=O)C1CCN(C(=O)C3CC3)CC1)nn2C`, -13.72%. In the case of `CS(=O)(=O)N1CCC2(CC1)COC(COc1ccccn1)C2` (configuration not stated), the INHIBITION is reported as 46.32%.

As for `CNC(=O)c1cc2c(nc1NCC(C)C)CCN(CC1CC1)CC2`, the INHIBITION is recorded as 57.85%. Regarding `CCC1=N[C@@]2(CC[C@@H]3CN(Cc4ccc(Cl)cc4)C[C@@H]32)C(=O)N1C`, the INHIBITION is on record as 17.51%. On to `Cc1cc(C)cc(C(=O)N2CCCN(CC(N)=O)CC2)c1`, for which the INHIBITION was 16.13%. With `CC(C)(C)n1cc(C(=O)N2CCN(Cc3cccnc3)CC2)cn1` the figure was -3.57%; with `CC1CCN(C(=O)CSCCN2CCOCC2)CC1`, 8.64%; with `Cc1ncsc1CCC(=O)NC1CCN(c2ncccc2C#N)CC1`, 51.81%. With `Cc1csc(CNC(=O)NCC(O)c2ccc(F)cc2F)n1` (configuration not stated), the INHIBITION stood at -41.67%. With `Cc1cccc(N2CCC3(CCCN3Cc3cnn(C)c3C)CC2)n1` the figure was 11.33%. Take `CC(NC(=O)Nc1ccc(-n2cncn2)cc1)C(=O)NC(C)(C)C` (configuration not stated): the INHIBITION is 12.01%. As to `Cc1ccc(NC(=O)c2ccc(=O)n(CC(=O)NC3CCCC3)n2)cc1`, the INHIBITION turned out to be 50.2%.
